# SMN2 splice up = SMN2 splice variant enhancement | HEK293 SMN2-luciferase splicing reporter, luminescence, 30-36 h | Potency, µM (series often up to 46.1 µM), for the others: at the highest dose activity change, positive = activation, actives largely listed as activators | actives 2.8% (n = 210,000); note: % of control where 0% means no effect; nearly all actives have a fitted effect of over 55% in size
#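 HEK293 cells carry an SMN2 […]–luciferase reporter in which exon 7 inclusion puts luciferase in frame. Cells were plated 10-12 h before compound addition, then incubated 30-36 h at 37C. ONE-Glo luminescence was read; sodium butyrate at 4.5 mM final served as control.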
# FLuc counter = firefly luciferase modulation, counter-screen for miR-21 project. purified FLuc, Km substrates, luminescence inhibition. actives 6.9% (n = 360,000). Potency, µM (series often up to 57.5 µM), inactives show at the top dose activity change, negative = inhibition, most hits filed as inhibitors;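 note: plate controls were vehicle for no effect and reference inhibitor for full effect; nearly all actives have a fitted effect of over 55% in size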
# Target sequence (P08659 whole entry, looked up): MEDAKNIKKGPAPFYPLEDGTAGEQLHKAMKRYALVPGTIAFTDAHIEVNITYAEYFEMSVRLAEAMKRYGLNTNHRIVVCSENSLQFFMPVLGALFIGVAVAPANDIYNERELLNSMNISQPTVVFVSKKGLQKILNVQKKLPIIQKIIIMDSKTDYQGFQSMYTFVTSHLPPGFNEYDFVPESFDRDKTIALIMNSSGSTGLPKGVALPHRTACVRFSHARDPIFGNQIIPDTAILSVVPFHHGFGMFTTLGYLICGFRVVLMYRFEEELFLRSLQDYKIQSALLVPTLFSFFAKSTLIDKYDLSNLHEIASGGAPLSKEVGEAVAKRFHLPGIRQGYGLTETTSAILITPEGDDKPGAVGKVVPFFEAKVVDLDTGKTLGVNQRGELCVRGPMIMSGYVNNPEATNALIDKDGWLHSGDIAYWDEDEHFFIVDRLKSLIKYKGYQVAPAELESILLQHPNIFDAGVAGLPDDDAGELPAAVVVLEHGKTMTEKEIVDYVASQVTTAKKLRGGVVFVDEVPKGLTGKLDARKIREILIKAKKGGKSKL
#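 Biochemical qHTS of compounds, final roughly 60 µM downward over six points, against 10 nM purified firefly luciferase using Km concentrations of substrates (10 uM D-luciferin, 10 uM ATP) in Tris acetate pH 7.5 buffer; luminescence output.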
# Rab9 promoter act = activators of Rab9 promoter; Huh7 Rab9 promoter-luciferase reporter, luminescence, 24 h; Potency, µM (top dose mostly 9.22 µM), without a hit: at the top dose activation, negative = inhibition, hits mostly activators; actives 2.8% (n = 320,000); AID 485297; note: % of control where 0% means no effect; nearly all actives have a fitted effect of over 60% in size
#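 Measured in stably transfected Huh7 cells bearing a Rab9 promoter–luciferase construct: 24 h compound treatment at 37 °C, followed by luminescence detection.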
# uPA surface inh = inhibitors of cell surface uPA generation; cell surface uPA generation assay, qHTS; Potency, µM (series often up to 38.3 µM), without a hit: at the highest dose activity change, negative = inhibition, actives largely listed as inhibitors; actives 0.31% (n = 330,000); active = well fitted inhibition curve with a large enough effect; inconclusive = small, poorly fitted or top-dose-only effect; inactive = no such curve, though single readings can be large or run the other way; tested in mouse RAW 264.7 cells; note: % is set by controls: 0 for no effect and ±100 for the full control effect; nearly all actives have a fitted effect of over 55% in size
# NPC1 prom act = activators of NPC1 promoter. Huh7 NPC1 promoter luciferase reporter, 24 h. actives 2.4% (n = 320,000). Potency, µM (titrated, usually from 9.22 µM), without a hit: at the highest dose activation, actives largely listed as activators; note: % of control where 0% means no effect; nearly all actives have a fitted effect of over 60% in size
#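 Luminescence from an NPC1 promoter-driven luciferase reporter in stably transfected Huh7 cells was measured after 24 h compound treatment at 37 °C, followed by 10 min ambient incubation with luciferase detection reagent.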
# ELG1 genotoxic = inducers of genotoxicity in HEK293T ELG1-luciferase cells | actives 1.3% (n = 330,000) | Potency, µM (series often up to 46 µM), without a hit: at the top dose activity change, positive = activation, most hits filed as activators | AID 504466 | HEK293T ELG1-luciferase reporter, luminescence, 16 h; note: % of control where 0% means no effect; nearly all actives have a fitted effect of over 60% in size
#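 ELG1-luciferase HEK293T cells, 2,000/well; compound pinned in; 16 hr, 37 °C, 5% CO2; ONE-Glo, 30 min RT; luminescence on CCD imager.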
# An asterisk follows results filed as active; ? = inconclusive; . = not tested or not shown; [ ] = remark or other dose. Sampled rows, rich in hits. Any-hit rate of the full collection: about 7.3%. Unless noted, calls come from the whole dose curve; as a rule, active = well fitted curve in the direction sought with a large enough effect; inconclusive = small, poorly fitted or top-dose-only effect, or another doubt; inactive = no such curve, though single readings can be large; an effect the other way counts as inactive or inconclusive. Potency is the fitted concentration of half-maximal effect.
SMILES,SMN2 splice up,FLuc counter,Rab9 promoter act,uPA surface inh,NPC1 prom act,ELG1 genotoxic
O=C(/C=N/NC(=O)c1ccc(Cl)cc1Cl)c1ccccc1,.,2.7µM*,?,-1%,21%,12%
CCOC(=O)c1cccc(NC(=O)N2CC(CC)Oc3ccccc32)c1 (stereo not given),.,1%,.,.,.,.
O=C(CN1CCN(Cc2ccccc2Cl)C1=O)NCc1ccccc1Cl,-4%,-15%,.,.,.,.
CC(C)N(Cc1ccccc1)C(=O)c1cc2ccc3cccnc3c2[nH]1,.,19µM*,.,.,.,.
c1ccc(-n2ncc3c(NCC4CCCO4)ncnc32)cc1 (stereo not given),-1%,17µM*,3.5µM*,-7%,2µM*,2%
Cc1cccc(NC(=O)/C(C#N)=C\c2cccnc2)c1,-12%,?,-2%,.,0%,-2%
CN(C(=O)COc1ncnc2ccccc12)C1CCCCC1,.,.,.,4%,.,0%
O=C(/C=C/Nc1ccc(F)cc1)c1cccs1,.,.,.,-9%,.,.
CC1CCCN(C(=S)Nc2ccc(F)cc2)C1 (stereo not given),0%,-18%,3%,-1%,-1%,-5%
COCC(C)n1c(C)cc(C(=O)CSc2nnnn2-c2ccc(O)cc2)c1C (stereo not given),0%,21µM*,10%,0%,6%,3%
CSc1ccc(CN(C)C(=O)c2cc3ccccc3o2)cc1,.,17µM*,-1%,0%,22%,8%
O=C(NCCCN1CCCC1=O)c1cc(-c2ccc3c(c2)OCO3)nc2ccccc12,-5%,24µM*,-4%,1%,0%,-14%
c1ccc(CNc2nc3ccccc3[nH]2)cc1,?,6.7µM*,?,?,15%,?
Cc1cccc(OCC(=O)Nc2cccc(O)c2)c1,13%,17µM*,0%,3%,-2%,10µM*
Cc1csc(Nc2ccccc2C(F)(F)F)n1,-18%,?,-1%,4%,6%,-2%
COc1cccc2c1OCC(C(=O)Nc1nccs1)=C2,.,5.4µM*,2µM*,-9%,2.2µM*,?
CCOCCCNC(=O)C(=O)Nc1c2c(nn1-c1ccccc1)CSC2,.,-17%,.,.,.,.
CC(C)[C@@H](CO)NC(=O)c1ccc2c3n(nc2c1)-c1ccccc1CO3,.,1.7µM*,?,1.3µM*,0.5µM*,?
COc1cccc(CNc2cc(C)nc3nc(-c4ccc(C)cc4)nn23)c1,.,1.7µM*,.,.,.,.
CC1=C(C(=O)Nc2cc(C)ccn2)C(c2ccc(C)cc2)C2=C(CCCC2=O)N1 (stereo not given),10µM*,4%,-7%,7%,-2%,13%
CN(c1cccc(NC(=O)CN2C(=O)c3ccccc3S2(=O)=O)c1)S(C)(=O)=O,23%,27µM*,-1%,1%,13%,1%
O=C(N/N=C/c1ccc2c(c1)OCO2)c1cc(-c2ccco2)nc2ccccc12,.,0.85µM*,-6%,-20%,-18%,6%
O=C(NCc1nc(-c2ccccc2)cs1)c1ccccc1,.,?,21%,1%,1%,4%
Cc1cccc(Cn2nc(C)n3c(cc4cc(C)ccc43)c2=O)c1,5%,6%,.,.,.,.
Cc1ccc(C(=O)N/N=c2\sc3ccccc3n2C)cc1,9%,21µM*,13%,-1%,20%,0%
SMILES,SMN2 splice up,FLuc counter,Rab9 promoter act,uPA surface inh,NPC1 prom act,ELG1 genotoxic
Cn1nc(C(=O)Nc2ccc(Cl)cc2)cc1C(=O)Nc1ccc(Cl)cc1,.,1%,16%,-3%,0%,0%
CCN(CC)C(=O)CSc1nnc2ccc3ccccc3n12,.,-11%,.,.,.,.
Clc1cccc(N/N=C/c2ccc(N3CCOCC3)s2)c1,-5%,9.5µM*,21%,11%,-1%,-9%
CCc1ccccc1Nc1sc(C(=O)c2ccccc2)c(N)c1S(=O)(=O)c1ccccc1,-2%,-3%,.,.,.,.
CCOc1ccccc1CNCc1c(C(=O)O)n(Cc2ccc(F)cc2)c2cc(C)ccc12,.,2%,.,.,.,.
COc1ccccc1/C=C/C=N/Nc1cccc(C(=O)O)c1,.,0.54µM*,0.13µM*,0%,0.11µM*,0.65µM*
CCNc1nnc(-c2ccc(C)cc2)o1,24%,15µM*,4µM*,-6%,3.5µM*,?
CCCc1cnc2c(c1SCc1cccc(F)c1)c(=O)n(C)c(=O)n2C,.,0%,.,.,.,.
CC(=O)C(=Cc1cn(-c2ccccc2)nc1-c1ccccc1)C(C)=O,13%,-20%,1%,2%,2%,?
CCN(CC)C(=O)CNC(=O)c1nn(-c2ccc(OC)c(Cl)c2)c(=O)c2ccccc12,.,?,3%,5%,2%,-2%
C/C(=N\Nc1cccc2cccnc12)c1ccccn1,2µM*,0.34µM*,0.79µM*,-7%,3.2µM*,?
C/C(=N\Nc1nc(-c2ccc(C)cc2)nc2ccccc12)c1ccc([N+](=O)[O-])cc1,-20%,-3%,0%,.,0%,-2%
C[C@@H]1C=CC(=O)O[C@@H]1c1ccc(C(F)(F)F)cc1,.,-2%,-28%,.,-26%,10%
COc1ccccc1-c1ccc(NC2CCCCC2)nn1,10µM*,7.6µM*,?,.,?,?
CC(=O)Nc1ccc(NCC(=O)c2ccccc2)cc1,.,15µM*,0%,-1%,-2%,9%
Cc1cccc(-c2nsc(SCC(=O)NCc3ccco3)n2)c1,-4%,?,-2%,-2%,13%,0%
COc1cc2[nH]c3c(=O)n(N)c(=O)[nH]c3c2cc1OC,.,-1%,0%,-1%,-2%,2%
C[C@@H]1CC=C[C@H]2[C@H]1C(=O)N(Cc1ccccc1)[C@H]2c1ccc(-c2cc3ccccc3s2)cc1F,.,1.7µM*,?,6%,?,?
O=C(Nc1cccc(F)c1)N1CC2(CCN(C(=O)c3ccco3)CC2)C1,-15%,.,.,.,.,.
Cc1cc(-c2ccc(N3CCOCC3)cc2)nc2ccccc12,.,1.5µM*,?,-5%,?,?
COc1ccc(C(=O)COc2ccc(C)cc2NC(C)=O)cc1,.,-9%,1.3µM*,-1%,3.5µM*,?
COCCN(C(=O)C1CC(=O)N(Cc2ccc(C)cc2)C1)c1c(N)n(CC(C)C)c(=O)[nH]c1=O (stereo not given),.,.,2%,-58%,0%,12%
Clc1ccc(-c2nnc(-c3ccccc3)o2)c(Cl)c1,2.5µM*,0.43µM*,0.89µM*,-7%,0.4µM*,?
O=C(c1cc(Br)ccc1O)c1cc(Br)ccc1O,-7%[9.22 µM],.,.,.,.,.

# Screens from PubChem BioAssay.
